Measurements as given in ChEMBL document CHEMBL1157539, “Thousands of chemical starting points for antimalarial lead identification” (Nature, 2010).

Assays:
Type in all cases: functional
[1] = system: Plasmodium falciparum; experiment: GSK_TCMDC: Inhibition of Plasmodium falciparum 3D7 in whole red blood cells, using parasite LDH activity as an index of growth. Test compounds present at 2uM
[2] = system: Plasmodium falciparum; experiment: GSK_TCMDC: Inhibition of Plasmodium falciparum Dd2 in whole red blood cells, using parasite LDH activity as an index of growth. Test compounds present at 2uM
[3] = system: HepG2; experiment: GSK_TCMDC: Percent inhibition of human HepG2 cell line. Test compounds present at 10uM.

Compound | Inhibition [1] [%] | Inhibition [2] [%] | Inhibition [3] [%]
Cc1nc(-c2ccc(C#N)cc2)sc1C(=O)NCCCCN1CCC(c2ccc3c(c2OCCO)CCCC3)CC1.Cl | 99 | 10 | 14
CCc1cccc2c(C#N)cn(CC(=O)Nc3ccc(OC)cc3)c12 | 97 | 76 | 0
Cc1c(-c2ccccc2)ccc2[nH]cc(CC#N)c12 | 95 | 85 | 2
O=C(NC1CC1)c1ccc(Cn2c(SCc3cccc(Cl)c3)nc3ccccc3c2=O)cc1 | 90 | 70 | 2
O=C(c1ccccc1NN=C1C(=O)N(c2ccccc2)N=C1c1ccccc1)N1CCOCC1 | 97 | 2 | 0
CCn1cnc2c(N3CCCS3(=O)=O)cc(C(=O)N[C@@H](Cc3ccccc3)[C@H](O)CNC(C)(C)c3cccc(C(F)(F)F)c3)cc21 | 99 | 97 | 9
Cc1cc(N(C)C2CCN(CC3CCCCC3)C2)nc(Nc2ccc(Cl)cc2)n1 (centres undefined) | 98 | 35 | 0
COc1ccc(Nc2nccc(-c3c(-c4cccc(NC(=O)c5c(F)cccc5F)c4)nn4ccccc34)n2)cc1Cl | 95 | 71 | 61
N#Cc1ccc2c(c1)CN(C1CCC(NC(=O)c3cc(-c4ccc(Cl)cc4)cs3)CC1)CCC2 (centres undefined) | 100 | 99 | 36
COc1ccc(-n2ccnc2SCC(=O)Nc2cc(C(F)(F)F)ccc2Cl)c(OC)c1 | 98 | 76 | 0
Cc1ccc(NC(=O)Nc2ccc(I)c(OCCN(C)C)c2)cc1Cl | 98 | 22 | 11
CNC(=O)c1cnc(Nc2ccc(OCC(O)CN(C)C)cc2)nc1Nc1cccc(Br)c1.O=C(O)C(F)(F)F (centres undefined) | 100 | 100 | 68
O=C(/C=C/c1ccc(Cl)c(Cl)c1)N1CCC(CN2CCC(Cc3c[nH]c4ccccc34)CC2)CC1 | 98 | 13 | 24
COc1ccc(NC(=O)[C@H](Cc2ccccc2)Nc2cc(C)nc(NCCc3cccs3)n2)cc1.O=C(O)C(F)(F)F | 100 | 83 | 12
Nc1ncnc2cc(-c3cccc(S(N)(=O)=O)c3)sc12 | 98 | 99 | 13
Cc1[nH]c(C)c(-c2ccc(OCc3cc(F)cc(F)c3)nc2)c(=O)c1Br | 98 | 97 | 37
CCCC(C(=O)OCCN(CC)CC)(c1ccc(Cl)cc1)c1ccc(Cl)cc1.Cl | 91 | 87 | 7
CCOc1ccc(N(CC)S(=O)(=O)c2cc(Br)cc3c2N(C(=O)C2CC2)CC3)cc1 | 99 | 97 | 0
CCC(=O)c1c(C)n(-c2ncnc3c2nc(C)n3-c2ccc(C)cc2C)c2ccccc12 | 96 | 78 | 0
COc1cc2nc(N3CCC(CNC(=O)/C=C/c4cccc(C)c4)CC3)nc(N)c2cc1OC | 100 | 68 | 16
O=C1C(=Cc2cc(Cc3ccccc3)ccc2O)SC(=S)N1Cc1ccccc1 | 98 | 53 | 16

Compound | Inhibition [1] [%] | Inhibition [2] [%] | Inhibition [3] [%]
CCN1CCC(N2CCC(C(=O)Nc3cccc(-c4cccc(Cl)c4)c3)CC2)CC1 | 91 | 82 | 54
Cl.O=S(=O)(NCCCN1CCOCC1)c1ccc2nccc(Nc3ccc(Oc4ccccc4)cc3)c2c1 | 95 | 92 | 1
CCOc1ccc(C=CC(=O)Nc2ccc3nc(N4CCN(C)CC4)cc(C)c3c2)cc1OC | 100 | 70 | 0
Cc1nc(N2CCC(C)CC2)c2c3c(sc2n1)CCCC3 | 93 | 39 | 13
Cc1cccc2nc(-c3cccc(-c4ccc(NC(=O)c5cccc(C(N)=O)c5)cc4)c3)[nH]c12 | 100 | 61 | 25
COc1cc(-c2cc(-c3ccc(S(C)(=O)=O)cc3)cnc2N)ccc1O | 97 | 97 | 37
Cc1nc2ccc(NC(=O)Nc3ccnc4ccc(C(F)(F)F)cc34)cc2o1 | 89 | 24 | 20
Cc1cc(Nc2ccncc2)n2nc(C)c(-c3ccc(Cl)cc3)c2n1 | 100 | 99 | 0
Cc1ccc(O)c(C(=O)c2cc(C(=O)Nc3ccccc3C)c(=O)n(-c3ccccc3C)c2)c1 | 98 | 81 | 0
CCc1ccccc1N1CCN(CCCC(=O)c2ccc(NC(=O)c3cc(Cl)cc(Cl)c3)cc2)CC1 | 99 | 46 | 16
Cc1ccc(-n2c(C)nc3c(Nc4ccc(-c5ccncc5)cc4)ncnc32)c(C)c1 | 99 | 99 | 38
COc1ccc(CCN2CCC(Nc3nc4ccccc4n3CCc3ccc(OC)cc3)CC2)cc1.Cl | 100 | 88 | 34
COCCN(C)c1ccc(C(=O)Nc2ccccc2)cc1NS(=O)(=O)Cc1ccccc1.O=C(O)C(F)(F)F | 92 | 47 | 2
Cc1cccc(/C=C/C(=O)NC2CCC(N3CCC(c4ccccc4C)CC3)CC2)c1 (centres undefined) | 92 | 20 | 67
COc1ccc(Nc2nc(NCc3ccco3)c3ccccc3n2)cc1.Cl | 99 | 76 | 38
Cc1c(S(=O)(=O)Nc2ccc3ccn(CCN(C)C)c3c2)sc2ccc(Cl)cc12.Cl | 98 | 94 | 15
CCc1nc2ccc(C(=O)OC)nc2n1Cc1ccc2oc(-c3ccccc3N)c(Br)c2c1 | 93 | 75 | 8
O=C(O)c1ccc(-c2cnc3ccc(NC4CCC(O)CC4)nn23)cc1 (centres undefined) | 98 | 90 | 9
CCn1cc(CN2CCCC(C(=O)Nc3ccc(-c4nc5ccccc5[nH]4)cc3)C2)cn1 (centres undefined) | 100 | 26 | 8
COc1cc(-c2nc(C(C)(C)CN)[nH]c2-c2ccncc2)ccc1Br.Cl | 97 | 95 | 17
FC(F)(F)CNc1nc(Nc2ccc3ncccc3c2)nc2[nH]ccc12.O=C(O)C(F)(F)F | 87 | 83 | 37

Compound | Inhibition [1] [%] | Inhibition [2] [%] | Inhibition [3] [%]
O=C(NCCCN1CCC(N2CCCCC2)CC1)c1ccc(N2CCOc3ccccc32)s1 | 100 | 12 | 37
CCOC(=O)N/N=C/[C@H](CCc1ccccc1)NC(=O)[C@H](CC(C)C)NC(=O)c1cc2cccc(OC)c2o1 | 84 | 58 | 3
CC(NC(=O)NC1CCC(CCN2CCCc3ccccc32)CC1)c1cccc2ccccc12.O=C(O)C(F)(F)F (centres undefined) | 90 | 83 | 0
Cc1[nH]c(C)c([N+](=O)[O-])c(=O)c1-c1ccc(Oc2ccccc2)cc1 | 98 | 97 | 11
CN1CCCN(Cc2cccc(-c3ccc(CNC(=O)c4cccc(Cl)c4)c(F)c3)c2)CC1.O=C(O)C(F)(F)F | 96 | 38 | 56
Cc1cnc(C(=O)Nc2cccc(-c3cccc(-c4nc5cc(F)ccc5[nH]4)c3)c2)cn1 | 99 | 24 | 25
Cc1cc(N2CCCC2)nc(Nc2ccc(NC(=O)Nc3ccccc3)cc2)n1 | 99 | 100 | 35
Cl.Nc1c2c(nc3ccc(NC(=O)c4ccc([N+](=O)[O-])cc4)cc13)CCCC2 | 100 | 72 | 19
CC1CCCC(NCc2c(O)ccc3ccccc23)C1.Cl (centres undefined) | 93 | 25 | 10
O=C(c1cccc(Br)c1)N1CCN(c2ccc([N+](=O)[O-])c(NC3CC3)c2)CC1 | 99 | 100 | 5
CCOc1ccc(-c2nonc2NC(=O)c2ccccc2)cc1OCC | 99 | 100 | 6
COc1cc(OC)c(OC)cc1CN1CCC2(CC1)CN(Cc1ccc(Cl)c(Cl)c1)C(=O)O2 | 90 | 94 | 8
Cc1cccc(OCC2CCN(c3ncc(C(=O)NC4CC4)cc3Cl)CC2)c1 | 90 | 78 | 0
O=C(O)c1cc(OCC(O)COc2ccc(O)c(C(=O)O)c2)ccc1O | 99 | 6 | 9
COc1cc2nc(N3CCC(CNC(=O)c4ccc(NC(=O)c5ccc(Cl)cc5)cc4)CC3)nc(N)c2cc1OC | 100 | 100 | 98
Cl.O=C(/C=C/c1ccc(Cl)c(Cl)c1)N1CCC(CN2CCC(c3c[nH]c4ncccc34)CC2)CC1 | 84 | 20 | 38
O=C(NCCCCCN1CCC(c2c[nH]c3ccccc23)CC1)Nc1ccc(Cl)c(Cl)c1 | 92 | 0 | 42
O=c1[nH]c2c(cc1CNC1CCCCC1)c(-c1ccc(F)cc1)nn2-c1ccccc1 | 99 | 88 | 8
COc1ccc(NC(=O)[C@H](CC(C)C)Nc2cc(C)nc(NCCc3cccs3)n2)cc1.O=C(O)C(F)(F)F | 100 | 68 | 5
Cc1cc2c(NC(=O)NC3CCN(CCc4ccccc4Cl)CC3)cccc2cn1.Cl | 100 | 46 | 13
CCN1CCC(N(CCCCCCc2ccc(C(F)(F)F)cc2)C(=O)Cn2c(CCc3cccc(F)c3F)cc(=O)c3ccccc32)CC1.O=C(O)C(O)C(O)C(=O)O | 88 | 82 | 32
